PINK1 expr mod: changes PINK1 expression; PINK1 immunofluorescence, high-content cytometry, 24 h; Potency, µM (doses to about 76.6 µM), for inactives: at the top dose activation (PINK1 increase), hits mostly activators; 410,000 compounds, 0.2% hits; AID 624263; active = well fitted activation curve with a large enough effect; inconclusive = small, poorly fitted or top-dose-only effect; cell line not stated here; note: % of control where 0% means no effect; nearly all actives have a fitted effect of over 65% in size
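A stable cell line was treated with compounds at 5 concentrations for 24 hours, with CCCP as control. PINK1 levels and mitochondrial localization were measured by immunofluorescence with mitochondrial, cell and nuclear markers after fixation, read by laser-scanning cytometry.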
Epigenetic reg: epigenetic control regulation, reporter derepression. murine LDR cells, GFP reporter derepression, 30 h. Potency, µM (series often up to 53.9 µM), without a hit: top-dose GFP activation, actives largely listed as activators. 280,000 compounds, 0.2% hits; note: % of control where 0% means no effect; nearly all actives have a fitted effect of over 60% in size
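Reporter derepression read as number of fluorescent GFP-positive objects, 20-120 um in size, counted by laser-scanning cytometer. Mouse LDR line with an epigenetically silenced CMV-GFP locus; compound incubation 30 h, 37 C.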
Sfp inh: blocks B. subtilis Sfp PPTase activity; AID 1490; 310,000 compounds, 3.5% hits; Q9F4F7; Biochemical Sfp PPTase activity, qHTS; Potency, µM, for the others: largest response in the series, negative = inhibition, usual class: inhibitors;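 note: the enzyme is Sfp with the accession as filed and its product quenches rhodamine fluorescence; 0% = enzyme reaction without inhibitor and -100% = no enzyme wells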
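Fluorescence-quenching assay: 15 nM Sfp-PPTase preincubated 15 min at room temperature with compound, then 5 uM rhodamine-CoA and 12.5 uM BHQ-2-labelled YbbR peptide added. Fluorescence (ex 525/em 598 nm) read at start and after 30 min; difference gives rate.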
ClpP mod: qHTS Assay for Activators of ClpP. ATP-dependent Clp protease proteolytic subunit (Bacillus subtilis (strain 168)), P80244. purified B. subtilis ClpP, FRET peptide cleavage, 20 min. Potency, µM (top dose mostly 57.5 µM), for the others: at the top dose activity change, negative = active. 340,000 compounds, 1.9% hits; active = well fitted falling curve with a large enough effect; inconclusive = small, poorly fitted or top-dose-only effect; inactive = no such curve, though single readings can be large or run the other way; note: the source files actives as falling curves though it sought activators and does not explain the sign; nearly all actives have a fitted effect of over 65% in size
Target sequence (P80244 whole entry, looked up): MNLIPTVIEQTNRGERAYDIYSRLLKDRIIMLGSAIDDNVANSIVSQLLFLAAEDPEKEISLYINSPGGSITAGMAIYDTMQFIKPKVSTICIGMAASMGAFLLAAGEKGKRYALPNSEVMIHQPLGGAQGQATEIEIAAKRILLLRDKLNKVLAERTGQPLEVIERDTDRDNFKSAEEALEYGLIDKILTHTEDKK
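Purified B. subtilis ClpP, 10 microg/mL final in Tris/HCl pH8 with KCl, BSA, glycerol and Tween-20, cleaved an Abz/nitrotyrosine-quenched decapeptide. Fluorescence (ex 320, em 430) was read at 0 and 20 min at room temperature. Delta was normalized to 5.8 microM ADEP and DMSO/no-enzyme controls.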
VP16 counter: counter-screen for ROR gamma inhibitors: Gal4-VP16 reporter | AID 2546 | 310,000 compounds, 3.5% hits | Drosophila S2 Gal4-VP16 UAS-luciferase, luminescence, 20 h | Potency, µM (series often up to 53.6 µM), inactives show at the top dose activity, negative = inhibition, most hits filed as inhibitors;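 note: Gal4-VP16 expression switched on by copper sulfate through the metallothionein promoter; % is set by controls: 0 for no effect and ±100 for the full control effect; nearly all actives have a fitted effect of over 50% in size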
RORg inh: inhibitors of mouse ROR gamma transcriptional activity; P51450; Drosophila S2 Gal4-RORgamma UAS-luciferase reporter, 20 h; Potency, µM (highest dose often 53.6 µM), inactives show at the highest dose activity change, negative = inhibition, actives largely listed as inhibitors; 310,000 compounds, 5.4% hits; AID 2551; note: % is set by controls: 0 for no effect and ±100 for the full control effect; nearly all actives have a fitted effect of over 60% in size
Target sequence (P51450 whole entry, looked up, the tested form may be a part): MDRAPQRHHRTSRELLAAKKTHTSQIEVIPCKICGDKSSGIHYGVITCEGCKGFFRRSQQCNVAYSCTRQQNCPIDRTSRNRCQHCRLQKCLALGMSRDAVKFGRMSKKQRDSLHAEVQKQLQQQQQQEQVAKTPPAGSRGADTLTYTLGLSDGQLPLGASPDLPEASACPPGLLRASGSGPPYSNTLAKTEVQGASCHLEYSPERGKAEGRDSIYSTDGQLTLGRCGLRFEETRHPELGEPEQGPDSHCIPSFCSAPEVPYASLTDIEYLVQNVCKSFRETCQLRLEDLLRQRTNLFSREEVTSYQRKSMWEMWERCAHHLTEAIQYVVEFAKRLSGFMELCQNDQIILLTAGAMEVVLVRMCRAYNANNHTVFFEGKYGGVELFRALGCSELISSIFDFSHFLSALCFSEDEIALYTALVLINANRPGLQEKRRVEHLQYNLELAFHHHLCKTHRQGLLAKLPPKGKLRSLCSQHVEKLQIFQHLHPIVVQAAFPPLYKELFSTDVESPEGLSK
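Stably transfected Drosophila Schneider cells are the test system, with ROR gamma fused to Gal4 and luciferase under UAS control; luminescence is read after 20 hr of 700 uM copper sulfate induction at ambient temperature.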
Active calls of the source: *; ? = inconclusive; nt = no result shown; ! = not confirmed by another sample; [ ] = remark or other dose. In the library only some 8.1% were active in any assay of this set; here they are far more common. Unless noted, calls come from the whole dose curve; as a rule, active = well fitted curve in the direction sought with a large enough effect; inconclusive = small, poorly fitted or top-dose-only effect, or another doubt; inactive = no such curve, though single readings can be large; an effect the other way counts as inactive or inconclusive. Potency is the fitted concentration of half-maximal effect.

SMILES	PINK1 expr mod	Epigenetic reg	Sfp inh	ClpP mod	VP16 counter	RORg inh
CCCCOCC1CC(CC#CCN2CCCCC2)C(=O)O1 (centres undefined)	-0.6%	1.7%	-13.6%	nt	0.6%	0.1%
COCc1n[nH]c(=S)n1-c1cccc2ccccc12	-0.5%	-1.5%	-18.0%	-0.1%	-10.3%	?
CCN1CCN(C(=O)c2cnn(-c3ncc4c(n3)-c3ccccc3CCC4)c2COC)CC1	0.4%	nt	nt	nt	nt	nt
CCCCc1cc(=O)oc2cc(OCC(=O)N(CC)CC)ccc12	24.3%[38.3 µM]	0.7%	3.5%	28.2µM*	3.9%	27.8%
C=CCc1cccc(/C=N/NC(=O)c2ccccc2OC)c1O	-1.7%	-2.1%	10.9%	5.8%	1.26µM*	0.501µM*
O=C(CCCSc1nc2ccccc2s1)NC1=NCCS1	-1.7%	-7.3%	-7.4%	-0.2%	4.47µM*	0.891µM*
Nc1c(C(=O)O)sc2nc3c(cc12)CCCC3	2.2%	-1.0%	-14.9%	-2.5%	-9.5%	-21.6%
CC(=O)c1ccc(NC(=O)CCn2cccn2)cc1	-0.7%	1.1%	nt	-0.7%	nt	nt
COc1ccccc1CNC(=S)Nc1cc(C)ccc1C	-1.1%	-1.3%	13.5%	nt	?	3.16µM*
O=C(NCCc1ccccc1)C(=O)NCC(c1cccs1)S(=O)(=O)c1cccs1 (centres undefined)	0.8%	0.0%	nt	-0.1%	nt	nt
CN[C@H](CC(=O)O)C(=O)O	1.2%	-1.2%	100µM*	0.0%	4.9%	9.9%
CSc1nnc(NC(=O)c2nc(S(=O)(=O)Cc3ccccc3)ncc2Cl)s1	-1.5%	nt	-9.7%	nt	?	12.6µM*
Cc1cc(C)n(-c2nc(-n3nc(C)cc3C)c3c4c(sc3n2)COC(C)(C)C4)n1	nt	-3.4%	-13.5%	nt	12.6µM*	3.55µM*
CCS(=O)(=O)NCc1c(C)ncc2c1CCN(C(=O)c1csc(-c3cccs3)n1)C2	1.0%	nt	nt	nt	nt	nt
COc1ccc2cc(CNCc3ccccc3C(F)(F)F)c(N3CCCC(CO)C3)nc2c1 (centres undefined)	-0.3%	nt	nt	nt	nt	nt
CN1/C(=C\C(=S)NC(=O)c2ccccc2Cl)C(C)(C)c2ccccc21	7.3%	-1.8%	?	-2.6%	20µM*	7.94µM*
CCOC(=O)C1(Cc2cccc(OC)c2)CCCN(Cc2nccn2CC)C1 (centres undefined)	-0.9%	0.2%	11.0%	nt	?	3.55µM*
O=C(N/N=C1/C(=O)c2cccc3cccc1c23)c1ccc(Cl)cc1	-0.8%	?	44.7µM*	-21.7%	?	-21.0%
Nc1nc(-c2ccccc2)cn1/N=C/c1ccccc1	6.3%	1.6%	9.7%	nt	-13.0%	?
CCOC(=O)Cc1c(C)nc(N)[nH]c1=O	0.7%	1.1%	20.4%	-1.5%	4.6%	3.1%
CC(C)(C)c1cc(C(c2cccnc2)N2CCN(CCO)CC2)cc(C(C)(C)C)c1O (centres undefined)	4.8%[38.3 µM]	?	20µM*	-2.5%	17.8µM*	12.6µM*
Cc1ccc(SCCNC(=S)Nc2cc(C)cc(C)c2)cc1	?	-6.2%	15.7%	1.5%	7.94µM*	5.01µM*
CCOC(=O)C1=C(C)N(C)C(C)=C(C(=O)OCC)C1c1ccc(Cl)cc1	5.1%	-1.9%	-20.9%	nt	22.4µM*	-25.5%
Fc1cccc(NC(=S)NC2CCCCCCC2)c1	15.8µM*	nt	5.9%	-2.4%	7.08µM*	3.55µM*
O=C(N/N=C/c1cccc(O)c1)c1ccc2c(c1)OCCO2	0.4%	nt	2.8%	-0.1%	6.31µM*	3.16µM*
SMILES	PINK1 expr mod	Epigenetic reg	Sfp inh	ClpP mod	VP16 counter	RORg inh
C(=C\c1ccnc2ccccc12)/c1ccc(-[n+]2cc[n+](-c3ccc(/C=C/c4ccnc5ccccc45)cc3)cc2)cc1	0.8%	nt	nt	-3.7%	nt	nt
O=C1c2[nH]nc(-c3ccccc3O)c2C(c2ccc(Cl)cc2)N1CCc1ccccc1 (centres undefined)	7.5%	9.3%	nt	-7.9%	nt	nt
Cc1ccc(NC(=S)N2CCN(c3ccccc3F)CC2)c(C)c1	-0.8%	nt	14.3%	0.7%	7.08µM*	8.91µM*
Cc1ccc(/C([O-])=C(/C(=S)NCc2ccco2)[n+]2ccccc2)cc1	nt	0.1%	?	nt	8.1%	-24.4%
Oc1c(CN2CCCCC2)cc(Br)c2cccnc12	3.0%	?	44.7µM*	0.7%	1µM*	3.98µM*
CCC1C(=O)N(c2nc(C)cc(C)n2)N=C1C (centres undefined)	?	0.8%	56.2µM*	1.3%	-8.9%	?
CC(=O)N1CCc2c(sc3c2c(=O)n(-c2ccccc2)c(=O)n3CC(=O)Nc2ccccc2C)C1	1.2%	10.8%	nt	0.9%	nt	nt
Cc1ccc(Nc2ncnc3sc(C)c(C)c23)cc1C	7.1%	-8.4%	-4.4%	0.9%	-1.2%	0.1%
COc1ccc(CN(Cc2ccccc2)C(=O)c2cccc(C#N)c2)cc1COc1ccc(NC(C)=O)cc1	1.1%	nt	nt	0.4%	nt	nt
COc1cc(S(=O)(=O)N2CCC(N3CCCCC3)CC2)ccc1-n1cnnn1	-0.5%	0.0%	3.9%	0.1%	nt	6.4%[0.365 µM]
COc1cccc(-c2nn(C)c3sc(C(=O)NCc4ccc(C)cc4)cc23)c1	1.6%	-0.2%	22.0%	20µM*!	-2.0%	-2.9%
CCOc1ccc(-n2c(N)c(C(=O)NCc3ccco3)sc2=S)cc1	0.3%	0.0%	12.6µM*	-0.8%	-1.7%	28.0%
O=[N+]([O-])c1ccc(/C=C/c2ccnc3ccccc23)cc1	0.0%	nt	nt	-7.9%	nt	nt
Cc1ccc(C(=O)NNC(=O)c2ccc(C)cc2)cc1	1.6%	2.5%	12.9%	nt	0.2%	16.6%
CCOc1ccc(C2N3CC4(C(C)C)CN2CC(C(C)C)(C3)C4=O)cc1OC (centres undefined)	0.0%	-1.1%	nt	-0.5%	nt	nt
CC(C)(C)c1ccc(COn2c(=O)c(-c3ccco3)[n+]([O-])c3ccccc32)cc1	nt	-8.4%	56.2µM*	-0.4%	0.8%	-3.4%
COc1ccccc1/C=N/NC(=O)c1ccc2c(c1)OCO2	7.6%	nt	-7.1%	-0.8%	-15.3%	?
O=C(CSc1nc(=O)[nH]c2c1CCC2)NCc1ccc(F)cc1	0.7%	1.9%	nt	-5.6%	nt	nt
COc1ccc(-c2nn(-c3ccccc3)cc2/C=N/NC(=O)c2cccc(S(=O)(=O)Nc3ccccc3OC)c2)cc1	2.7%	0.0%	26.3%	17.8µM*	1.26µM*	1.26µM*
Cc1ccc(CNC(=O)CSc2ccc(-c3ccco3)nn2)cc1	1.5%	0.0%	-11.3%	-11.8%	4.1%	32.5%
O=C(NC(=S)N1CCN(C/C=C/c2ccccc2)CC1)c1cccnc1	0.4%	3.1%	-8.2%	-0.7%	0.891µM*	0.398µM*
Cc1cc(C=C2C(=O)CCCC2=O)c(C)n1-c1ccccc1	4.4%	0.0%	2.9%	0.4%	-3.8%	8.91µM*
CCCCNS(=O)(=O)c1ccc2nc(-c3cccnc3)cc(C(=O)NCCC)c2c1	3.1%	-1.1%	nt	-1.2%	nt	nt
